VP16 counter = VP16 counterscreen qHTS for inhibitors of ROR gamma transcriptional activity. Drosophila S2 Gal4-VP16 UAS-luciferase, luminescence, 20 h. Potency, µM (titrated, usually from 53.6 µM), without a hit: at the highest dose activity, negative = inhibition, usual class: inhibitors. 310,000 tested, 3.5% active;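 further: Gal4-VP16 expression switched on by copper sulfate through the metallothionein promoter; potency means the concentration at half of the fitted maximal effect; nearly all actives have a fitted effect of over 50% in size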
IL1B secr inh = qHTS for Inhibitors of Inflammasome Signaling: IL-1-beta AlphaLISA Primary Screen; THP-1 LPS/ATP IL-1B secretion, AlphaLISA, 16 h; hits give low values; activity change, % at 57.5 µM; 360,000 tested, 4.7% active; AID 743279, 2014; in the data active means activity change below about -50%; inconclusive means mostly about -30% to -49%
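THP-1 cells pretreated 1 hr with compounds (up to 57.5 uM final), then stimulated with LPS (250 ng/mL final) plus ATP (1.25 mM final); secreted IL-1B measured by AlphaLISA after 16 hr, decreased signal indicating inhibition.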
LDHA inh = qHTS assay for inhibitors of human lactate dehydrogenase | activity change, % (values are at about 110 or 230 µM) | 480,000 tested, 0.15% active | AID 1347041, 2019 | purified LDHA, NADH/diaphorase-resazurin fluorescence; hits give low values; in the data active means activity change below about -30%; inconclusive means mostly about -25% to -30%;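 further: plate controls were DMSO wells for no effect and wells without enzyme for full effect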
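Remaining NADH was detected by diaphorase (0.133 mg/mL) converting 37 µM resazurin to fluorescent resorufin, read at 0 and 20 minutes. The preceding 5-minute room-temperature reaction used 2 nM LDHA, 0.2 mM sodium pyruvate and 0.06 mM NADH at pH 7.4.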
DT40 TDP1 no CPT = qHTS for Inhibitors of human tyrosyl-DNA phosphodiesterase 1 (TDP1): qHTS in cells in absence of CPT; DT40 Tdp1-/- hTDP1 cells, no CPT, ATP luminescence, 48 h; Potency, µM (series often up to 46.2 µM), without a hit: top-dose activity change, negative = growth inhibition, usual class: inhibitors; 420,000 tested, 15% active; further: potency means the concentration at half of the fitted maximal effect; nearly all actives have a fitted effect of over 55% in size
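Growth kinetics read by CellTiter-Glo luminescence after ≥48 hr at 37 °C. Cells: DT40 Tdp1-/- stably carrying human TDP1, 400 per well, compound exposure in the absence of CPT (DMSO vehicle).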
TDP1 cell CPT = qHTS for Inhibitors of human tyrosyl-DNA phosphodiesterase 1 (TDP1): qHTS in cells in presence of CPT; Potency, µM (top dose mostly 46.2 µM), without a hit: at the top dose activity change, negative = growth inhibition, most hits filed as inhibitors; chicken DT40 Tdp1-/-;hTDP1 cells + 20 nM CPT, ATP luminescence, 48 h; 420,000 tested, 12% active; further: potency means the concentration at half of the fitted maximal effect; nearly all actives have a fitted effect of over 55% in size
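Chicken DT40 Tdp1-/- cells complemented with human TDP1, 400 cells/well, exposed to compounds plus 20 nM camptothecin for at least 48 h at 37 C; viability read as ATP content by CellTiter-Glo luminescence.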
RORg inh = qHTS for inhibitors of ROR gamma transcriptional activity. Nuclear receptor ROR-gamma (Mus musculus), P51450. Potency, µM (series often up to 53.6 µM), for inactives: top-dose activity change, negative = inhibition, hits mostly inhibitors. 310,000 tested, 5.4% active. AID 2551, 2010. Drosophila S2 Gal4-RORgamma UAS-luciferase reporter, 20 h; further: potency means the concentration at half of the fitted maximal effect; nearly all actives have a fitted effect of over 60% in size
Target sequence (P51450 whole entry, looked up, the tested form may be a part): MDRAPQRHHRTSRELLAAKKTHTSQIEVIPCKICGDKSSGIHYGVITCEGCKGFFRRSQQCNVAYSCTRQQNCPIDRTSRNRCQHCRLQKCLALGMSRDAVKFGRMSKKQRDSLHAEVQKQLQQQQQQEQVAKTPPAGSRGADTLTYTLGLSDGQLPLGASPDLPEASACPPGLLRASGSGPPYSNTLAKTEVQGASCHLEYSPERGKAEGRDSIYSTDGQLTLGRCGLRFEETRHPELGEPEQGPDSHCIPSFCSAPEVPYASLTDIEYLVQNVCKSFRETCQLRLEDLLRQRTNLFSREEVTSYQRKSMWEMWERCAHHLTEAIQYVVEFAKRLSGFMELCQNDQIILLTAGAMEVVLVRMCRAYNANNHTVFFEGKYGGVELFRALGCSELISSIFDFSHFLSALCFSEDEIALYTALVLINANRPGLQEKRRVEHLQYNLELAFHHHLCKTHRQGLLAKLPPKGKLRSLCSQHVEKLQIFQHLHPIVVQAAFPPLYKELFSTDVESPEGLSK
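Read-out: Photinus luciferase luminescence; inhibitors lower reporter signal. Insect Schneider cells with Gal4-ROR gamma fusion under metallothionein promoter, UAS reporter; 700 uM final copper sulfate induction, 20 hr, ambient temperature.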
* hit, by the source's call; ? = inconclusive; / = no result shown; ! = a repeat was not active; [ ] = another dose, or the depositor's remark. An excerpt weighted towards active compounds, which were near 18% of everything screened. Unless noted, the call rests on the fitted dose curve; in most records, active means well fitted curve in the direction sought with a large enough effect; inconclusive means small, poorly fitted or top-dose-only effect, or another doubt; inactive means no such curve, though single readings can be large; an effect the other way counts as inactive or inconclusive. Unless noted, on the % scale 0 is the no-effect control and ±100 the full control effect.

SMILES | VP16 counter | IL1B secr inh | LDHA inh | DT40 TDP1 no CPT | TDP1 cell CPT | RORg inh
CCCCN(C)S(=O)(=O)c1c(C(=O)OCC)c(C)n(C)c1C | / | / | 1 | / | / | /
CCOC(=O)C1=C(Cc2ccc(C)cc2)C(=O)c2ccccc2C1=O | ? | / | / | / | / | 11µM*
CCOC(=O)c1ccc(NC(=O)CC2C(=O)N(c3ccc(C)cc3)C(=O)N2C2CCCCC2)cc1 (stereo not drawn) | / | / | 1 | -16% | -25% | /
Cc1cc(-c2nc3ncccc3o2)ccc1NC(=O)COc1ccc(C(C)(C)C)cc1 | / | / | -1 | 16µM* | 18µM* | /
COc1ccc(C2(c3ccc(OC)cc3)NC(=O)N(CC(=O)N(C)C)C2=O)cc1 | 2% | 17 | -7 | -9% | 0% | 7%
CCN(CC)CCC(=O)N1c2ccccc2Sc2ccc(Cl)cc21 | -1% | -71* | -2 | ? | 15µM* | 20%
COCCNC(=S)N(c1ccccc1)C(C)C | 8% | -5 | -7 | ? | 1% | -28%
N#CC1=C(N)Oc2c(c(=O)[nH]c3ccccc23)C1c1ccc(Br)cc1 (stereo not drawn) | / | / | 5 | / | / | /
Cc1[nH]n(-c2nc(-c3ccc(Cl)cc3)cs2)c(=O)c1N=Nc1ccc(O)cc1 | -5% | -51* | 2 | 5.8µM* | 2.6µM* | 10%
COc1ccc(OCC(=O)Nc2cc(-c3nn(C)c(=O)c4ccccc34)ccc2OC)cc1 | -5% | -2 | 0 | 16µM* | 16µM* | -6%
Clc1ccc(Cn2ncc3c(N4CCCCC4)ncnc32)cc1 | ? | -8 | -1 | 21µM* | 16µM* | ?
O=C(CSc1nc2cc(Cl)ccc2s1)N1CCCc2ccccc21 | 0%[0.365 µM] | -3 | -4 | 14µM* | ? | 29%
COc1ccc(CNC(=O)c2ccc(CN3C(=O)C(C)=C(c4ccc(C)cc4)S3(=O)=O)cc2)cc1 | / | / | -2 | ? | ? | /
CC1(C)CC(NC(=O)CCn2ccc3ccccc32)CC(C)(C)N1 | / | / | 3 | / | / | /
COc1ccccc1N1CCN(C(=O)c2cc3c(s2)CCC3)CC1 | -1% | 24 | -3 | 29µM* | ? | 27%
Cc1ccc(-c2cn3c(n2)sc2cc(C(=O)NC4CCCc5ccccc54)ccc23)cc1 (stereo not drawn) | / | / | -4 | 13µM* | 13µM* | /
CC1=C(C(=O)OCc2ccc3c(c2)OCO3)C(c2c(F)cccc2Cl)CC(=O)N1 (stereo not drawn) | / | / | -6 | / | / | /
Cc1ccc(NC(=O)c2ccc(-c3cc(Cl)ccc3Cl)o2)c(C)c1 | / | -17 | / | ? | 21µM* | /
NC(=O)c1ccccc1OCc1coc(-c2ccc(F)cc2)n1 | / | / | -5 | / | / | /
c1cc2c3c(cccc3c1)C(N1CCCCCC1)=N2 | ? | 5 | 2 | -22% | -3% | 7.9µM*
COc1ccc(/C=C/c2nc(C#N)c(N3CCN(c4ccccc4)CC3)o2)cc1OC | / | / | -4 | -12% | -12% | /
Cc1cccc(NC(=O)CSc2nc3ccccc3nc2N2CCCC2)c1 | 2% | ? | 1 | ? | ? | -5%
O=C(Nc1ccccn1)C1COc2ccccc2O1 (stereo not drawn) | -13% | 18 | -4 | -24% | ? | -32%
CCC1CN(Cc2cn[nH]c2-c2ccc(OC)cc2)Cc2cc(OC)ccc2O1 (stereo not drawn) | / | / | / | ? | -4%[9.04 µM] | /
COC(=O)[C@@]1(Cc2ccc(F)cc2)[C@H]2c3cc(C(=O)N(C)C)n(CCc4ccc(OC)c(Br)c4)c3C[C@H]2CN1C(=O)c1ccccc1 | 0% | 0 | -1 | 9.2µM* | 10µM* | ?
SMILES | VP16 counter | IL1B secr inh | LDHA inh | DT40 TDP1 no CPT | TDP1 cell CPT | RORg inh
COc1ccc(NC(=O)CCCN2C(=O)CCn3nc(-c4cn(C)c5ccccc45)cc32)cc1 | / | / | -1 | 18µM* | 23µM* | /
CC(C)c1ccc(/C=c2\sc3nc(-c4ccncc4)nn3c2=O)cc1 | -10% | 6 | -9 | 12µM* | ? | 5%
COc1cc(OC)c2ccc(=O)oc2c1C(CCN1CCCC1)c1ccc(N(C)C)cc1 (stereo not drawn) | -2% | -2 | 1 | ? | 9.2µM* | -2%
COc1ccc(C2/C=C\CN(CC3CC3)CC(=O)N2Cc2ccc(F)cc2)cc1 (stereo not drawn) | 16% | -23 | 1 | ? | ? | -32%
CN(Cc1cc(Cl)cc(Cl)c1O)Cc1c(O)ccc2ccccc12 | / | -96* | 6 | ? | ? | /
COCCn1c(SC(C)C(=O)Nc2ccc(Cl)cn2)nc2ccccc21 (stereo not drawn) | / | / | 7 | / | / | /
COc1ccc(Br)c2c1-c1nc(NC(=O)c3cccc(C)c3)sc1C2 | / | / | 3 | 23µM* | ? | /
O=C(CCC1CCCN(C(=O)c2ccncc2)C1)NCc1ccc(F)c(F)c1 (stereo not drawn) | 3% | 9 | -3 | ? | -17% | 9%
CC(Nc1oc(COc2ccccc2Cl)nc1C#N)c1ccccc1 (stereo not drawn) | / | / | -7 | / | / | /
O=C(/C=C/c1ccc(Cl)cc1)N1CCC(c2nc3ccccc3o2)CC1 | / | / | -1 | ? | ? | /
CCc1ccc(N/C(N)=N/c2nc(CSc3ncccn3)cc(=O)[nH]2)cc1 | -9% | 54 | -12 | 13µM* | ? | 22%
CSc1ccc(CNc2cccc(C(=O)O)c2C)cc1 | / | / | -4 | / | / | /
CC12c3ccccc3C(c3ccccc31)C1C(=O)N(Cc3cccnc3)C(=O)[C@H]12 (stereo partly drawn) | 2% | -10 | -1 | ? | 18µM* | -12%
CCN1CCN(CC(=O)N2CCCC(C(=O)c3ccc(Oc4ccccc4)cc3)C2)CC1 (stereo not drawn) | ? | -14 | -1 | ? | ? | 7.9µM*
CCCCCCCCCCCCCCCC[n+]1ccc(/C=C/c2c[nH]c3ccccc23)cc1 | / | / | / | 0.71µM* | 0.89µM* | /
Nc1nccnc1C(=O)NCc1ncc(-c2ccccc2)o1 | / | / | 4 | / | / | /
CNC(=S)Nc1cc(OC)ccc1OC | ? | -2 | 3 | -16% | -15% | 11µM*
CCOCCCNC(=O)c1cccc(C#N)c1 | / | / | -5 | / | / | /
COc1cc(OC)c(OC)cc1CN1CCCC(C(=O)c2ccccc2SC)C1 (stereo not drawn) | -1% | 18 | 2 | 21µM* | ? | -19%
Cc1[nH]c2ccc(F)cc2c1CC(=O)NCC(c1ccccc1)N1CCCC1 (stereo not drawn) | / | / | -2 | / | / | /
CCNC(=S)NNC(=O)/C=C/c1ccccc1 | / | / | 5 | / | / | /
CCOC(=O)c1c(C)[nH]c(C(=O)OCC(=O)Nc2ccc(OC)c(Cl)c2)c1C | 6% | -13 | -12 | -9% | 4% | 2%

Compound activity deposited in PubChem by National Center for Advancing Translational Sciences (NCATS).
